# Source: PubChem BioAssay
# Where “and” joins values, the source holds several entries; their conditions need not be identical. Equal values may be shown once. Calls of active or inactive are those of the source. Unless noted, no rule for the calls is given here.
# Assays:
# [1] = tested on: Aerobactin synthetase IucA (Klebsiella pneumoniae); test: IucA aerobactin synthetase inhibitors, biochemical, Tocris library, absorbance (AID 1345561); conditions: purified IucA enzyme assay, absorbance (OD) read-out; stronger effect = lower value;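 tested at 8 µM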;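 also: 100% = enzyme without compound and 0% = no enzyme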
# [2] = sensitizers of A549 cells to miR-34 induction, primary screen, imaging, A549 dox-inducible miR-34, nuclei and caspase counts (AID 1347080;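 active = compounds whose cell count with miR-34 switched on is under 0.7 times the count with it off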); conditions: A549 miR-34 inducible, Hoechst nuclei count, 48 h
# [3] = viability rescue of complex I mutant cybrids, primary screen, cell-based, galactose medium, ATP luminescence (AID 1645843;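 active = z-score of at least 1.8 in each of two replicates, scored against plate mean and spread of sample wells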;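 also: positive z means more ATP and so rescue of galactose-driven cybrid death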); conditions: complex I mutant cybrid cells, 72 h, stronger effect = higher value
# [4] = phospholipid biosynthesis inhibitors in animal cells, primary screen, cell-based, LOPAC library, screen 4 (AID 1347384); conditions: phospholipid biosynthesis inhibition screen, at 10 µM
# [5] = liver-stage malaria parasite growth inhibition, primary screen, cell-based, HepG2, luciferase luminescence, HepG2 viability (AID 624349; in the data active = parasite load remaining mostly below about 12%, no sharp cut-off; inactive = mostly above about 10%;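 also: 100% = mean of DMSO negative control wells on the same plate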); conditions: P. berghei liver stage in HepG2, luciferase luminescence, concentration not given here; parasite load remaining: stronger effect = lower value; viability: measured here: HepG2 viability without parasites
# [6] = survival rescue of mitochondrial mutant cells in low glucose, primary screen, MELAS cybrids, Rieske KO mouse fibroblasts, CellTiter-Glo (AID 1508586;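 active = mean z-score across replicates of 1.96 or higher in either the MELAS or the Rieske mutant cell line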;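 also: z relative to plate mean and SD of compound and empty wells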)
# [7] = circadian clock period modulators, cell-based, LOPAC library, luminescence reporter (AID 2774); conditions: circadian reporter cells, at 7 µM, actives lie on both sides;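 also: values are relative to mean of DMSO wells on each plate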
# [8] = modifiers of HSF1 nuclear foci, imaging, Selleck Cancer Library (AID 1347162; in the data active = plate-normalised HSF1 focus index below about 0.46); conditions: human cells, at 10 µM; SSMD: measured here: HSF1 foci SSMD mean; cell count: measured here: cell number; plate-normalised HSF1 focus index: stronger effect = lower value
# [9] = stronger effect = lower value, cell number ratio, induced over uninduced
# [10] = measured here: relative caspase fold change +Dox/-Dox
# [11] = measured here: total cells with miR-34 induction, stronger effect = lower value
# [12] = measured here: total cells without miR-34 induction
# [13] = MELAS cybrid survival, CellTiter-Glo 48 h, stronger effect = higher value
# [14] = Rieske KO mouse fibroblast survival, CellTiter-Glo 72 h
smiles,measurement,setting,value
CC(C)N1CCN(c2ccc(C(=O)c3c(-c4ccc(O)cc4)sc4cc(O)ccc34)cc2)CC1,remaining activity,[1],105% (inactive)
same,fold change,[2]; [9],0.989 (inactive)
same,fold change,[2]; [10],1.64
same,cell count,[2]; [11],6900
same,cell count,[2]; [12],6980
same,z-score,[3],-0.43 (inactive)
N=C(N)SCCc1ccc(OCc2ccc([N+](=O)[O-])cc2)cc1,remaining activity,[1],106% (inactive)
same,fold change,[2]; [9],0.959 (inactive)
same,fold change,[2]; [10],0.93
same,cell count,[2]; [11],5550
same,cell count,[2]; [12],5790
same,outcome,[4],inactive
same,z-score,[3],-0.76 (inactive)
CC(C)[C@H]1c2ccc(F)cc2CC[C@@]1(CCN(C)CCCc1nc2ccccc2[nH]1)OC(=O)C1CC1,remaining activity,[1],104% (inactive)
same,fold change,[2]; [9],0.792 (inactive)
same,fold change,[2]; [10],1.77
same,cell count,[2]; [11],263
same,cell count,[2]; [12],332
same,z-score,[3],-0.705 (inactive)
NC(=O)N/N=C/c1ccc(Oc2ccc(F)cc2)cc1,remaining activity,[1],94.3% (inactive)
same,fold change,[2]; [9],0.798 (inactive)
same,fold change,[2]; [10],2.22
same,cell count,[2]; [11],7090
same,cell count,[2]; [12],8890
same,z-score,[3],0.135 (inactive)
CC(=O)NC1=NN(C(C)=O)C(C)(c2ccccc2)S1 (stereo not given),remaining activity,[1],109% (inactive)
same,fold change,[2]; [9],1.17 (inactive)
same,fold change,[2]; [10],2.25
same,cell count,[2]; [11],1640
same,cell count,[2]; [12],1400
same,z-score,[3],-0.275 (inactive)
COc1ccc(C(=O)Nc2sc3c(c2C(N)=O)CCCC3)cc1OC,parasite load remaining,[5],36.2% (inactive)
same,viability,[5],126%
same,remaining activity,[1],100% (inactive)
same,fold change,[2]; [9],0.968 (inactive) and 0.928 (inactive)
same,fold change,[2]; [10],0.55 and 1.37
same,cell count,[2]; [11],7430 and 8340
same,cell count,[2]; [12],7670 and 8990
same,z-score,[6]; [13],-0.293 (inactive)
same,z-score,[6]; [14],0.823
same,z-score,[3],1.42 (inactive)
CN(C)CCCCSC(=N)N,period change,[7],0.15 h (inactive)
same,remaining activity,[1],110% (inactive)
same,fold change,[2]; [9],0.981 (inactive)
same,fold change,[2]; [10],0.637
same,cell count,[2]; [11],8600
same,cell count,[2]; [12],8770
same,SSMD,[8],1.03
same,cell count,[8],6740
same,plate-normalised HSF1 focus index,[8],1.06 (inactive)
same,z-score,[3],0.38 (inactive)
Cc1c(C(=O)NN2CCOCC2)nn(-c2ccc(Cl)cc2Cl)c1-c1ccc(I)cc1,remaining activity,[1],115% (inactive)
same,fold change,[2]; [9],0.846 (inactive)
same,fold change,[2]; [10],0.864
same,cell count,[2]; [11],8280
same,cell count,[2]; [12],9790
same,z-score,[3],-0.285 (inactive)
Cc1ccc(Sc2cncc3sc(C(N)=O)cc23)cc1,remaining activity,[1],99.8% (inactive)
same,fold change,[2]; [9],0.867 (inactive) and 0.873 (inactive)
same,fold change,[2]; [10],2.32 and 1.58
same,cell count,[2]; [11],7640 and 7700
same,cell count,[2]; [12],8800 and 8820
same,z-score,[6]; [13],-0.504 (inactive)
same,z-score,[6]; [14],-0.347
same,z-score,[3],-0.625 (inactive)
